Laboratory results published in PubChem BioAssay AID1159580 (chemical genetic matrix, 2015).
“And” between values parts separate entries of the source, which are not always exact repeats. Equal values may be shown once. Among all 5,500 compounds or so, about 2,000 (36%) were called active. Not shown: some 18% with an inconclusive outcome. Cut-off read from the data, not from the text of the source: active = normalized growth mostly below about 0.91 (no sharp cut-off); inconclusive = no clear call, values can overlap the other calls; inactive = mostly above about 0.92. Some of the results follow. Where a structure was tested more than once in an assay, its records may differ in their call.

Experiment: chemical genetic growth profiling, strain panel (AID 1159580);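 note: tested at 20 µM; growth read once vehicle control cultures reached saturation at 30 °C; 1 = growth at the plate median or of vehicle wells; lower values mean less growth of the strain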
Conditions: S. cerevisiae deletion strains, growth OD

Measured: normalized growth

CN1CCN(CCCN2c3ccccc3Sc3ccc(C(F)(F)F)cc32)CC1
active: locus YAL013W, strain DEP1, stronger effect = lower value 0.065 and 0.82 | locus YAL021C, strain ccr4, stronger effect = lower value 0.0696 | locus YAL026C, strain drs2, stronger effect = lower value 0.0611 | locus YAL030W, strain snc1, stronger effect = lower value 0.0651 | locus YBL061C, strain skt5, stronger effect = lower value 0.0653 | locus YBR009C, strain hhf1, stronger effect = lower value 0.0647 | locus YBR021W, strain FUR4, stronger effect = lower value 0.102 | locus YBR023C, strain chs3, stronger effect = lower value 0.0673 | locus YBR171W, strain sec66, stronger effect = lower value 0.0984 | locus YBR229C, strain ROT2, stronger effect = lower value 0.0712 | locus YBR231C, strain swc5, stronger effect = lower value 0.0679 | locus YBR279W, strain paf1, stronger effect = lower value 0.0731 | locus YCL011C, strain gbp2, stronger effect = lower value 0.0652 | locus YCL016C, strain dcc1, stronger effect = lower value 0.0786 | locus YCL029C, strain bik1, stronger effect = lower value 0.0752 | locus YCL061C, strain MRC1, stronger effect = lower value 0.0741 | locus YCL069W, strain vba3, stronger effect = lower value 0.0697 | locus YCR088W, strain abp1, stronger effect = lower value 0.0705 | locus YDL005C, strain med2, stronger effect = lower value 0.412 | locus YDL035C, strain GPR1, stronger effect = lower value 0.061 | locus YDL040C, strain nat1, stronger effect = lower value 0.0906 | locus YDL074C, strain BRE1, stronger effect = lower value 0.0975 | locus YDL101C, strain DUN1, stronger effect = lower value 0.0711 | locus YDL134C, strain PPH21, stronger effect = lower value 0.0567 | locus YDL192W, strain arf1, stronger effect = lower value 0.0649 | locus YDR001C, strain nth1, stronger effect = lower value 0.0725 | locus YDR069C, strain doa4, stronger effect = lower value 0.0695 | locus YDR101C, strain arx1, stronger effect = lower value 0.0878 | locus YDR137W, strain rgp1, stronger effect = lower value 0.261 | locus YDR150W, strain NUM1, stronger effect = lower value 0.0679 | locus YDR159W, strain sac3, stronger effect = lower value 0.0958 | locus YDR162C, strain NBP2, stronger effect = lower value 0.0537 | locus YDR195W, strain ref2 0.141 | locus YDR297W, strain sur2, stronger effect = lower value 0.0695 | locus YDR318W, strain mcm21, stronger effect = lower value 0.0756 | locus YDR334W, strain swr1, stronger effect = lower value 0.0668 | locus YDR335W, strain msn5, stronger effect = lower value 0.0678 | locus YDR363W, strain ESC2, stronger effect = lower value 0.87 | locus YDR388W, stronger effect = lower value 0.0596 | locus YDR392W, strain spt3, stronger effect = lower value 0.0857 | locus YDR502C, strain sam2, stronger effect = lower value 0.0724 | locus YEL003W, strain gim4, stronger effect = lower value 0.0619 | locus YEL037C, strain rad23, stronger effect = lower value 0.0674 | locus YEL061C, strain CIN8 (second series), stronger effect = lower value 0.0766 | locus YEL061C, strain CIN8, stronger effect = lower value 0.0589 | locus YER015W, strain faa2, stronger effect = lower value 0.0802 | locus YER016W, strain bim1, stronger effect = lower value 0.0723 | locus YER110C, stronger effect = lower value 0.293 | locus YER111C, strain swi4, stronger effect = lower value 0.36 | locus YER155C, strain BEM2, stronger effect = lower value 0.12 | locus YER167W, strain BCK2, stronger effect = lower value 0.0606 | locus YFR010W, strain ubp6, stronger effect = lower value 0.0817 | locus YGL086W, strain mad1, stronger effect = lower value 0.0657 | locus YGL167C, strain pmr1, stronger effect = lower value 0.0948 | locus YGL173C, strain kem1, stronger effect = lower value 0.216 | locus YGL227W, strain vid30, stronger effect = lower value 0.0831 | locus YGL240W, strain doc1, stronger effect = lower value 0.554 | locus YGL248W, strain PDE1, stronger effect = lower value 0.0581 | locus YGL253W, strain hxk2, stronger effect = lower value 0.0605 | locus YGR135W, strain pre9, stronger effect = lower value 0.0937 | locus YGR229C, strain SMI1, stronger effect = lower value 0.0673 and 0.0769 | locus YGR252W, strain gcn5, stronger effect = lower value 0.138 | locus YHR013C, strain ard1, stronger effect = lower value 0.169 | locus YHR027C, strain rpn1, stronger effect = lower value 0.0682 | locus YHR079C, strain IRE1 (second series), stronger effect = lower value 0.0763 | locus YHR094C, strain hxt1, stronger effect = lower value 0.0748 | locus YHR129C, strain ARP1, stronger effect = lower value 0.0646 | locus YHR142W, strain chs7, stronger effect = lower value 0.0848 | locus YHR200W, strain rpn10, stronger effect = lower value 0.0811 | locus YIL066C, strain RNR3, stronger effect = lower value 0.0614 | locus YIL073C, strain SPO22, stronger effect = lower value 0.113 | locus YIR030C, strain dcg1, stronger effect = lower value 0.0766 | locus YJL092W, strain hpr5, stronger effect = lower value 0.0707 | locus YJL095W, strain BCK1 (second series), stronger effect = lower value 0.0585 | locus YJL115W, strain asf1, stronger effect = lower value 0.0851 | locus YJL129C, strain trk1, stronger effect = lower value 0.0827 | locus YJL134W, strain LCB3, stronger effect = lower value 0.108 | locus YJL154C, strain vps35, stronger effect = lower value 0.0623 | locus YJL164C, strain tpk1, stronger effect = lower value 0.0715 | locus YJL166W, strain qcr8, stronger effect = lower value 0.0701 | locus YJL168C, strain set2, stronger effect = lower value 0.0656 | locus YJL187C, strain SWE1 (second series), stronger effect = lower value 0.0593 | locus YJL187C, strain SWE1, stronger effect = lower value 0.0715 | locus YJR043C, strain POL32, stronger effect = lower value 0.0718
0.0702 (active) and 0.956 (inactive): locus YGR078C, strain PAC10, stronger effect = lower value
inactive: locus YAL040C, strain CLN3, stronger effect = lower value 0.989 | locus YCL061C, strain MRC1 (second series), stronger effect = lower value 0.969 | locus YDL185W, strain tfp1, stronger effect = lower value 0.936 | locus YER002W, strain NOP16, stronger effect = lower value 1.07 | locus YER155C, strain BEM2 (second series), stronger effect = lower value 1.01 | locus YGL078C, strain dbp3, stronger effect = lower value 0.978 | locus YHR079C, strain IRE1, stronger effect = lower value 0.961 | locus YIL125W, strain kgd1, stronger effect = lower value 0.982 | locus YJR066W, strain TOR1, stronger effect = lower value 0.915
0.0545 (active) and 0.948 (inactive): locus YHR030C, strain SLT2, stronger effect = lower value
0.0646 (active) and 0.977 (inactive): locus YJL095W, strain BCK1, stronger effect = lower value
